Screening data from PubChem.
Rows were chosen to be rich in hits. Some 2.9% of all compounds tested hit in one or more screens of this group.
TRPM1 prom inh: MITF TRPM1 promoter inhibition in SK-MEL-5 cells. SK-MEL-5 TRPM1 promoter luciferase, 24 h. inhibition, % at 12.5 µM. 0.83% of 330,000 active. AID 488899;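 active means mean inhibition across replicates of 60% or more, whatever share of single replicates reaches that level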
Shn3 inh set2: Schnurri-3 reporter inhibition in Clone20 osteoblasts; Clone20 osteoblast Shn3 3'UTR firefly luciferase, 24 h; inhibition, % at 12.5 µM; 0.52% of 360,000 active;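 active means mean inhibition of at least 75% with every replicate also reaching 75%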;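 further: 0% = median of neutral control wells and 100% = pilot-screen positive control compound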
Peg3 promoter: inhibitors of Peg3 promoter; inhibition, % at 20 µM; 1.7% of 360,000 active; HeLa PEG-Prom luciferase reporter, luminescence, overnight; AID 588405;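 active means inhibition of at least 50% at 20 µM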
CF NFkB block: blocks PAF-induced NF-kB reporter in cystic fibrosis cells | KKLEB NF-kB-GFP reporter, GFP fluorescence overnight | 0.86% of 360,000 active | inhibition, % at 5 µM | AID 588850;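 active means at least 50% inhibition at 5 µM, scaled per plate between neutral and stimulator controls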;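 further: PAF is a Pseudomonas aeruginosa culture filtrate used as stimulus; plate controls were PAF-stimulated DMSO wells for no effect and unstimulated DMSO wells for full effect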
EBV LMP1 NFkB: inhibitors of Epstein-Barr LMP1-induced NF-kappaB reporter. LMP1-induced NF-kappaB luciferase reporter cells, luminescence. inhibition, % at 12.5 µM. 0.69% of 350,000 active. AID 504558; in the data active means inhibition above about 41%;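 further: 0% = neutral control wells and 100% = reference inhibitor control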
KKLEB tox: CF airway cell cytotoxicity counter-screen. KKLEB CF airway cells viability, ATPlite luminescence, overnight; hits give low values; cells stimulated with P. aeruginosa culture filtrate. activity change (cytotoxicity), % at 5 µM. 0.36% of 360,000 active;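 active means corrected activity change at or below -50% at 5 µM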
An asterisk follows results filed as active; ? = inconclusive; . = no result given.

SMILES	TRPM1 prom inh	Shn3 inh set2	Peg3 promoter	CF NFkB block	EBV LMP1 NFkB	KKLEB tox
CC1(C)CC(=O)c2c(O)cc(OCC(=O)Nc3ccc(S(N)(=O)=O)cc3)cc2O1	-6	9	13	0	6	11
O=C1Nc2ccccc2/C1=N\N=C\C1=C(N2CCOCC2)C(=C\c2ccccc2)/CC1	20	19	77*	-6	11	11
CC[C@]12c3[nH]c4ccc(OC)cc4c3CCN1C(=O)C(CC(=O)NCC13CC4CC(CC(C4)C1)C3)C[C@@H]2C(=O)N1CCN(C(=O)c2ccco2)CC1 (stereo partly drawn)	11	19	14	10	4	-5
CC1CCCCC1NC(=O)/C(C#N)=C/c1ccccc1F (stereo not drawn)	?	12	96*	26	7	-14
CC1=NN(C(C#N)c2ccccc2C)C(C)(C)C1 (stereo not drawn)	-1	16	1	-9	7	16
CCCNC(=O)N(C)C[C@@H]1Oc2ncc(-c3ccncc3)cc2C(=O)N([C@H](C)CO)C[C@@H]1C	.	-7	-17	1	-1	-1
CCOC(=O)c1cc([N+](=O)[O-])sc1NC(=O)c1ccc(S(=O)(=O)N2CC3(C)CC2CC(C)(C)C3)cc1 (stereo not drawn)	76*	21	46	48	46*	-42
Cc1ccc(S(=O)(=O)N2C[C@@H](C)[C@]3(C2)[C@H](O)[C@H](OC(=O)NCc2ccccc2F)C[C@H]2C(=O)N(c4ccccc4)C(=O)[C@H]23)cc1	.	2	6	32	-10	-8
CSc1nnc(NC(=O)c2nc(S(=O)(=O)Cc3cccc(C)c3)ncc2Cl)s1	81*	96*	101*	90*	?	-50*
COCOc1cccc(CN2CCC2(C)C(=O)Nc2ccc(OC)c(OC)c2)c1 (stereo not drawn)	.	2	4	6	.	0
O=C(Oc1ccc(NC2=C(Cl)C(=O)c3ccccc3C2=O)cc1)c1ccc([N+](=O)[O-])cc1	82*	6	99*	20	19	-15
COc1ccccc1NC(=O)c1sc2ncn(Cc3ccc(C)cc3)c(=O)c2c1C	-3	-8	52*	20	-6	-22
CC(=O)OCC(=O)C1(O)CCC2C3CCC4=CC(=O)CCC4(C)C3(F)C(O)CC21C (stereo not drawn)	-19	14	5	75*	13	36
COc1ccc(C)c2sc(NC(=O)CCS(=O)(=O)c3ccccc3)nc12	8	22	78*	36	-7	-40
CC(C)(C)C1CCC(CN2C(Nc3ccccc3)=NC[C@@H]2Cc2ccccc2)CC1 (stereo partly drawn)	95*	-13	95*	10	-12	-12
COc1cccc(C(=O)NCCCNc2nc3cc(C)cc(C)c3cc2C#N)c1	.	22	66*	10	6	-23
CC(C)Nc1nc(Nc2ccc(F)cc2)c2sccc2n1	.	34	12	29	.	-24
Cc1cccc2c(N=NC(=O)C(C)n3cnc4ccccc4c3=O)c(O)[nH]c12 (stereo not drawn)	14	16	8	0	-1	-2
CC(C)n1cnc2c(NCc3ccccc3)cc(N[C@H](C)CO)cc21	73*	42	67*	15	-10	-18
O=C(CNC(=O)C(c1ccccc1)c1ccccc1)N/N=C\c1cccc(O)c1	8	-4	2	-5	-8	3
Cc1cc(NC(=O)CSc2nnc3ccc(-c4ccccc4)nn23)no1	.	-8	-8	-10	-13	-7
CC(=O)c1ccc(S(=O)(=O)N2CCN(c3nc(-c4cccnc4)nc4ccccc34)CC2)cc1	1	2	24	-30	-7	-2
O=C(NCc1ccccn1)c1ccccc1OCc1ccccc1Cl	.	6	14	-14	2	10
CC(=O)c1ccc(NC(=S)Nc2cccc(S(=O)(=O)Nc3c(C)n(C)n(-c4ccccc4)c3=O)c2)cc1	-3	-11	-30	-1	-4	-4
N#CC(OC(=O)c1ccccc1)c1ccccc1 (stereo not drawn)	-9	-24	-13	-12	2	16
SMILES	TRPM1 prom inh	Shn3 inh set2	Peg3 promoter	CF NFkB block	EBV LMP1 NFkB	KKLEB tox
CCOC(=O)C1=C(O)c2ccccc2C(=O)/C1=C\c1ccc(C)cc1	50	59	75*	7	-3	5
CN(C)C1=NC[C@H](Cc2ccccc2)N1CCCC1CCCCC1	1	83	37	0	-7	-12
CN(C)CCNC=C(C(=O)Nc1ccc(Cl)cc1Cl)C(=O)Nc1ccc(Cl)cc1Cl	19	-19	91*	32	-52	-15
Cc1coc2c(C)c3oc(=O)cc(-c4ccccc4)c3cc12	12	-16	74*	-3	2	-6
CC(C)[C@H]1CN=C2N(C[C@H](C)NC(=O)CCC3CCCCC3)[C@H](Cc3ccc(O)cc3)CN21	-10	5	-9	-9	0	-28
CN(C)c1ccc(CNCCC(Cc2ccccc2)c2ccco2)cc1 (stereo not drawn)	0	56	50*	-17	-7	0
Cc1cccc(OCC(=O)NCC(=O)N=Nc2c(O)[nH]c3ccc([N+](=O)[O-])cc23)c1	29	-21	9	-44	1	1
Cc1cccc(N2CCN(CCCNC(=O)C3CCCN(c4ncnc5c4nc4n5CCCCC4)C3)CC2C)c1 (stereo not drawn)	37	55	60*	-4	3	11
CC(C)(C)[C@@H]1COC(=O)[C@@H](NC(=O)OCC2c3ccccc3-c3ccccc32)C/C=C\C[C@@H](CC(=O)NCCO)C(=O)N1	8	86*	4	0	-6	16
NS(=O)(=O)c1ccc(CCNC(=O)CCCCCn2c(=S)[nH]c3ccc(Br)cc3c2=O)cc1	16	-32	62*	7	7	-32
CC(=O)[C@H]1CC[C@H]2[C@@H]3C[C@H](C)C4=CC(=O)CC[C@]4(C)[C@H]3[C@@H](O)C[C@]12C	-22	35	-7	57*	57*	20
COc1ccc(CCN(C)c2ccc(S(=O)(=O)N3CCCC3)cc2[N+](=O)[O-])cc1OC	-2	25	30	39	2	-24
CS(=O)(=O)c1ccc(C(=O)OCC(=O)N2CCOCC2)cc1[N+](=O)[O-]	.	95*	0	43	.	-7
CC[N+]1=C(C)C(C)(C)c2cc(C)ccc21	15	89*	7	-6	5	2
COc1ccc(-c2cc(-c3ccccc3)c(C#N)c(S(C)=O)n2)cc1 (stereo not drawn)	70*	2	114*	13	11	-28
O=C(NCCCl)Nc1ncn[nH]1	-5	6	100*	-5	-1	-11
